Akt phos inh = HTS Assay for Inhibitors of Akt Phophorylation: Primary Screen; activity change, % for hits at 50 µM; Neuro2A IGF-stimulated pAkt S473 HTRF, 20 min; active compounds read low; hit rate 0.32% among 360,000; in the data active = activity change below about -80%; inconclusive = mostly about -51% to -80%
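Single-point screen (50 µM final compound) in Neuro2A cells stimulated 20 min with 6 nM IGF at 37 deg C. After lysis, Ser473-phosphorylated Akt read by HTRF (ex 330 nm, em 615/665 nm) as the 665/615 ratio.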
CtBP-E1A inh = qHTS Assay for Inhibitors of the CtBP/E1A Interaction | CtBP / adenovirus E1A interaction (AlphaScreen) | AlphaScreen GST-E1A/His-CtBP binding, 1536-well; active compounds read low | activity change, % (test concentration not listed) | hit rate 0.49% among 340,000
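GST-E1A and His-tagged CtBP (125 nM each as 5X stock) were preincubated with pin-transferred compound for 2 h at 37 °C in the dark, then glutathione donor and nickel acceptor beads were added for 1 h before AlphaScreen reading.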
Six1-Eya2 inh = qHTS Assay for Inhibitors of the Six1/Eya2 Interaction; hit rate 0.56% among 360,000; activity change, % (no concentration beside the values); AlphaScreen GST-Six1/His-Eya2 binding, biochemical; active compounds read low; Homeobox protein SIX1 (Homo sapiens) + Protein phosphatase EYA2 (Homo sapiens), …
Target sequence (O00167 whole entry, looked up): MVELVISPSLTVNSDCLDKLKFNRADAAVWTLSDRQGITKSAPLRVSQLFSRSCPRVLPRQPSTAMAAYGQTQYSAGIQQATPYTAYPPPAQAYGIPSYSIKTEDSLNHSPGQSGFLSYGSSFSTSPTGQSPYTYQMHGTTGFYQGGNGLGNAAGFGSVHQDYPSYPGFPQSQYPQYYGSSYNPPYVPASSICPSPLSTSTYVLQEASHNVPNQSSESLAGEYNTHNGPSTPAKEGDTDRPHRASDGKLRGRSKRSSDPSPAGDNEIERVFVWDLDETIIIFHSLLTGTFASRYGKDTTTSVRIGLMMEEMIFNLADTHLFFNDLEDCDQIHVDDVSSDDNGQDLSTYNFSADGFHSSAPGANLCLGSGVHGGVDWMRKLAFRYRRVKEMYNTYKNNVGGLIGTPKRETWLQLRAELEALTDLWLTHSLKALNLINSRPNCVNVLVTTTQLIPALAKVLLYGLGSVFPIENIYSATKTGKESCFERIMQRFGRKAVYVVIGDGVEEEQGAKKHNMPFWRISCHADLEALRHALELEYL
Target sequence (Q15475 whole entry, looked up): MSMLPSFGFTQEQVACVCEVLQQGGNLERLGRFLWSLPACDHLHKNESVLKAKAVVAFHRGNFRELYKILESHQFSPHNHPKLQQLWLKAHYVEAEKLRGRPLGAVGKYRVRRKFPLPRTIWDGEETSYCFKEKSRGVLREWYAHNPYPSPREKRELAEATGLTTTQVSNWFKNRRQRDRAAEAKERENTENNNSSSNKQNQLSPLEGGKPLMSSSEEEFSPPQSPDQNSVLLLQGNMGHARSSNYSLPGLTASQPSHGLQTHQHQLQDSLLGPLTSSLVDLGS
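GST-Six1 + His-Eya2 (5X stock: 250/500 nM); Tris pH 8.0, 300 mM NaCl, 0.05% BSA, 0.02% Tween 20; GSH donor/Ni acceptor beads; 1 h 37 °C dark; AlphaScreen readout.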
PI4K2A inh = qHTS for small molecular inhibitors of PI4K2A; purified PI4K2A, ADP-Glo luminescence, 1 h; active compounds read low; AID 1346378, 2018; activity change, negative = inhibition, % at 76.9 µM; Phosphatidylinositol 4-kinase type 2-alpha (Homo sapiens), Q9BTU6; hit rate 0.13% among 420,000; in the data active = activity change below about -50%; inconclusive = mostly about -30% to -49%
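PI4K2A activity was measured by ADP-Glo luminescence: enzyme (4 ug/mL stock) and phosphatidylinositol (1.2 mM stock) in Tris pH 7.5/MgCl2/EGTA/Triton X-100 buffer were reacted with ATP (300 microM stock) for one hour at ambient temperature.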
PI5P4K alpha inh = qHTS for Inhibitors of phosphatidylinositol 5-phosphate 4-kinase (PI5P4K) | Phosphatidylinositol 5-phosphate 4-kinase type-2 alpha (Homo sapiens), P48426 | PI5P4Kalpha enzyme, ADP-Glo luminescence, 60 min; active compounds read low | max response, % | hit rate 1.2% among 330,000; active = max response of -50% or lower; inconclusive = between -30% and -50%; inactive = -30% or higher; also: value at the top dose of about 77 µM
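ADP-Glo luminescence end-point after a 60 min room-temperature kinase reaction. PI5P4Kalpha and substrate in HEPES pH 7.4 buffer with EGTA, 0.1% CHAPS and 5% DMSO; ATP at 5 microM final.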
Large screens that a line does not name were inactive. Only some compounds are listed: those with a hit (about 1.8% of all), similar ones and a draw of the others. Rule as the data show it, unless noted: active = activity change below about -65%; inconclusive = mostly about -30% to -63%; inactive = weaker than that.

CCOC(=O)N1CCC(NC(=O)C2CCC(Cn3c(=O)[nH]c4ccccc4c3=O)CC2)CC1 (stereo unspecified)	none
CCOC(=O)C1=C(C)NC2=C(C(=O)CC(C)(C)C2)C1c1ccc2c(c1)CCCN2C (stereo unspecified)	none
C1=Nc2c(NCc3ccccc3)ncnc2Oc2ccccc21	none
CC[C@]12c3[nH]c4ccc(Cl)cc4c3CCN1C(=O)[C@@H](CC(=O)NCc1ccc(OC)c(OC)c1)C[C@@H]2C(=O)N1CCN(C(=O)C2CC2)CC1	none
Cc1nc(N2CCCCC2)sc1C(=O)c1ccc(SCCO)c([N+](=O)[O-])c1	PI5P4K alpha inh -68
COc1ccc(OC)c(NC(=O)Cn2c(CCC(=O)O)ccc2-c2cccs2)c1	Akt phos inh -119%
CCN(CCCNC(=O)CNC(=O)Cn1cnc2ccccc2c1=O)c1ccccc1	none
C[n+]1c(-c2ccccc2)cc2c(=Cc3ccccc3)c3ccccc3n21	Six1-Eya2 inh inconclusive, PI4K2A inh inconclusive, PI5P4K alpha inh -50
CC(C)Cc1nnc(NC(=O)CSc2nc(=O)cc(N)n2-c2ccccc2)s1	Akt phos inh -114%
O=C1OC(c2ccc3ccccc3c2O)(c2ccc3ccccc3c2O)c2ccccc21	PI5P4K alpha inh -79
CC(=O)c1c(C)nc(-c2ccccc2)nc1NC(=O)Cc1ccccc1	none
Nc1nc(N)c2sc3nc4c(cc3c2n1)CCC4	CtBP-E1A inh -84, Six1-Eya2 inh -76, PI5P4K alpha inh inconclusive
Cc1ccc(N=C2NC(=O)/C(=C/C=C/c3ccco3)S2)cc1	Six1-Eya2 inh inconclusive, PI4K2A inh inconclusive, PI5P4K alpha inh -78
Cc1ccc(Nc2ncnc3ccccc23)cc1	none
COc1cccc(/C=N/NC(=O)C(=O)N/N=C/c2cccc(OC)c2O)c1O	CtBP-E1A inh inconclusive, Six1-Eya2 inh inconclusive
COc1cccc(CN(C)C(=O)c2ccccc2Sc2ccccc2C#N)c1	none
CC(C)(C)c1ccc(S(=O)(=O)CCc2ccccn2)cc1	none
CCn1c(SCC(=O)Nc2ccc(NC(=O)c3ccco3)c(OC)c2)nc2ccccc2c1=O	none (no result: PI5P4K alpha inh)
CC(C)C1(CCNC(=O)c2cccs2)CCOC(C)(C)C1 (stereo unspecified)	none
Cc1cc2c(c(=O)o1)C(C(C)C)C(C#N)=C(N)O2 (stereo unspecified)	Akt phos inh -100%
Cc1ccc2c(c1)c1ccc3c(c1n2C)C(=O)C=CC3=O	CtBP-E1A inh inconclusive, Six1-Eya2 inh inconclusive, PI5P4K alpha inh -74.5
Cc1ccc(C)c(N2CCN(C(=O)C3CCN(S(=O)(=O)c4cccc5nsnc45)CC3)CC2)c1	PI4K2A inh -61
O=C(COC(=O)c1ccco1)Nc1nc2ccc([N+](=O)[O-])cc2s1	PI5P4K alpha inh -54 (no result: CtBP-E1A inh)
COc1cc(/C=N/N=C2/SCC(=O)N2c2ccc(O)cc2)ccc1O	PI5P4K alpha inh -50
COc1ccc(-c2nnc(SCC(=O)OC3CCCCC3)o2)cc1OC	Akt phos inh -117.1%
COc1ccc(CC(=O)N/N=C\c2cc(Br)c(O)c(Br)c2)cc1	PI5P4K alpha inh -68
N#Cc1cc(-c2cccc(Cl)c2)c[nH]c1=O	none
COc1cccc(/C=N/NC(=O)c2cnccn2)c1O	CtBP-E1A inh -65, Six1-Eya2 inh -92
COc1cc(/C=C(\C#N)C(=O)N2CCOCC2)cc(Br)c1O	PI5P4K alpha inh -61 (no result: CtBP-E1A inh)
Cc1cc(Cl)c2oc(C(=O)N3CCN(c4cccc(C)n4)CC3)c(C)c2c1	none
CCOC(=O)c1ccc(COC(=O)CCc2nc3ccccc3[nH]c2=O)o1	Akt phos inh -103%
Cc1ccc(NC(=O)Nc2ccc(F)cc2F)c(OC(F)F)c1	none (no result: CtBP-E1A inh)
CC1(c2ccccc2)NC(=O)N(CC(=O)Nc2ccccc2N2CCCCC2)C1=O (stereo unspecified)	none

Source: PubChem (National Center for Advancing Translational Sciences (NCATS))
